Source: PubChem BioAssay (NCI)
This is part of a sample that, as a whole, favours compounds with a hit. Of some 83,000 tested, about 20% had one in any assay.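 In brief: 96-well plates, 48 h treatment, single concentration, percent growth endpoint.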 A number with no mark means an inactive call. Active and inactive are the calls of the source. The calls were made as follows: active = growth percent below 10; inactive = the rest.

How the values were obtained:
Assay in all cases: NCI-60 one-dose screen, 48 h (100 = growth as untreated, 0 = no growth, -100 = all killed)
HT29 colon = details: 10 µM unless noted
SNB-75 CNS = details: 10 µM unless noted
SNB-19 CNS = details: 10 µM unless noted
U251 CNS = details: 10 µM unless noted
PC-3 prostate = details: 10 µM unless noted
UACC-62 melanoma = details: 10 µM unless noted
LOX IMVI melanoma = details: 10 µM unless noted
SK-MEL-28 melanoma = details: 10 µM
SK-MEL-2 melanoma = details: 10 µM unless noted

SMILES | growth (HT29 colon) | growth (SNB-75 CNS) | growth (SNB-19 CNS) | growth (U251 CNS) | growth (PC-3 prostate) | growth (UACC-62 melanoma) | growth (LOX IMVI melanoma) | growth (SK-MEL-28 melanoma) | growth (SK-MEL-2 melanoma)
COc1ccc(C(O)(CCC(C)C)C(CN2CCOCC2)c2ccc(Cl)cc2)cc1 (stereo not given) | 9% (active) | 74.4% | 83.6% | 66.1% | 53.8% | 60.9% | 52.2% | 54.1% | 2.58% (active)
O=c1oc2ccc(I)cc2c(=O)n1-c1ccc(Br)cc1F | 50% | -18.9% (active) | 18.2% | 0.297% (active) | 1.7% (active) | -14.7% (active) | 11.2% | 2.3% (active) | -27.7% (active)
O=C1/C(=C/c2cccc(O)c2)COc2ccc(O)cc21 | 72.7% | 96.4% | 80% | 29.6% | 72.7% | 82.4% | -57.1% (active) | 102% | 108%
O=c1oc2ccc(I)cc2c(=O)n1-c1ccc(F)cc1F | 107% | -13.4% (active) | 14.7% | 8.66% (active) | 3.58% (active) | 0.781% (active) | 11.4% | 18.9% | -17.3% (active)
COc1ccc(-c2c(-c3ccc(OC)c(O)c3)cnc3ncnn23)cc1 | 108% | 99.6% | 102% | 102% | 105% | 99% | 99.8% | 114% | 107%
COc1cc(/C(C#N)=C/c2nc3c(N4CCOCC4)nc(Cl)nc3n2C)cc(OC)c1OC | 9.95% (active) | -9.92% (active) | 17.7% | 8.74% (active) | 10.6% | 2.78% (active) | 8.21% (active) | 46% | 57.3%
COc1cc(C2C(C#N)=C(N)OC3=C2C(=O)c2ccccc2C3=O)cc(OC)c1OC (stereo not given) | 106% | 7.57% (active) | 34.2% | 17.9% | 19% | 25.9% | 27.4% | 58.1% | -2.31% (active)
O=C(CCc1nnc2sc(Cc3ccccc3Cl)nn12)c1nc2ncccc2[nH]1 | 104% | 67.7% | 93.3% | 104% | 85.6% | 83.2% | 88% | 96.2% | 97.9%
Nc1ccc(-c2ccc(-c3ccccc3N)c3[nH]c4ccccc4c23)cc1 | 13.9% | 28.4% | 39% | 35.4% | 24.9% | 25.4% | 27.7% | 51% | 19.5%
COc1ccc(/C=C2/SC(=O)N(CC(=O)N3CCN(c4cc5c(cc4F)c(=O)c(C(=O)O)cn5C4CC4)CC3)C2=O)cc1 | 99.2% | 86.4% | 101% | 101% | 104% | 97.3% | 93.9% | 107% | 108%
O=c1c2cc(F)ccc2sc2c(NCCCNCCO)nc3ccc(Cl)cc3c12 | -48.6% (active) | 46.1% | 76.5% | 33% | 50.7% | 91.6% | 14.6% | 99.9% | 105%
O=c1oc2ccc(Br)cc2c(=O)n1-c1ccc(Cl)cc1F | 20.2% | -26.9% (active) | 17.7% | 3.56% (active) | -7.82% (active) | -28.5% (active) | 8.91% (active) | -0.768% (active) | -19.6% (active)
O=C(Nc1ccc(F)cc1F)c1cc(I)ccc1O | 76.6% | -2.44% (active) | 16.8% | 4.06% (active) | 5.01% (active) | 9.89% (active) | 13.4% | 23.8% | -15.8% (active)
COc1c(B(O)O)cccc1-c1nc2ccc3n[nH]c(F)c3c2c2c1CCCC2 | 105% | -10.9% (active) | 78.8% | 71.4% | 74% | 77.7% | 54.7% | 116% | 110%
O=C1OC(c2ccccc2)(c2ccccc2)c2ccsc21 | 102% | 103% | 102% | 102% | 101% | 94.1% | 103% | 112% | 94%
